Assay [1] addresses Lysosomal acid glucosylceramidase (Homo sapiens) (UniProt P04062). The assay can be described thus: Glucocerebrosidase-p2 (AID 348; in the data active = potency below about 10 µM; also: potency is read from the fitted curve at half-maximal effect). The following applies: purified GBA, blue fluorogenic substrate, 40 min. The gist of the method: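 Compounds titrated from 0.6 nM upwards against 0.2 nM enzyme in pH 5.9 citric acid/KH2PO4, taurocholate, tween-20; blue fluorogenic substrate 80 uM, 40 min room temperature, stopped and read Ex 365/Em 440 for AC50.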

Assay [2] is described as follows: AP1 Signaling Pathway (AID 357; active = well fitted curve in either direction with a large enough effect, not every such curve was filed as active;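 also: ME-180 reporter cells stimulated with EGF at its EC50 level; % is scaled to controls: 0 for no effect and ±100 for the full control effect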). The following applies: ME-180 (cervical carcinoma) AP-1-bla reporter, EGF-induced, beta-lactamase ratio, 5 h; at 7.69 µM (top of the series) unless noted. The gist of the method:
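In this screen, ME-180 cells in Opti-MEM with 0.5% dialyzed FBS received EC50 EGF and compound titrations for 5 h. AP-1 reporter beta-lactamase was detected via CCF4 ratio, giving AC50 for positive and negative modulators.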

Assay [3] has as its target Cytochrome P450 1A2 (Homo sapiens) (UniProt P05177). Description: p450-cyp1a2 (AID 410; calls by dose curve; also: potency is read from the fitted curve at half-maximal effect). The following applies: recombinant CYP1A2, luciferin-ME demethylation, luminescence; series mostly up to 57 µM. The gist of the method:
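20nM CYP1A2 with 100uM Luciferin-ME (at Km) in 100mM KPO4; compound preincubated 10 min, NADPH regeneration added, 60 min at room temperature. Luciferin quantified by luminescence after detection reagent; normalized to 57 uM furafylline.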

Assay [4] in a line: NFAT Signaling Pathway (AID 444; active = well fitted curve in either direction with a large enough effect, not every such curve was filed as active;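 also: carbachol stimulus at about its EC50 of 1 µM final; % is scaled to controls: 0 for no effect and ±100 for the full control effect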). The note with it: Jurkat NFAT-bla M1, carbachol, beta-lactamase ratio, 5 h; at 7.69 µM (top of the series) unless noted. Put shortly:
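Jurkat cells carrying an NFAT-driven β-lactamase reporter and co-transfected muscarinic M1 receptor were treated with compound plus carbachol (1 uM final, an EC50 level) for 5 h at 37 °C. CCF4 loading followed for 1 h at RT; 460/530 nm ratio gave %activity.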

The target of assay [5] is Glucocorticoid receptor (Homo sapiens) (UniProt P04150). Description: GR-GFP Redistribution (AID 450;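 active = compounds whose dose series gives a full or clear partial fitted curve of increased nuclear translocation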; also: potency is read from the fitted curve at half-maximal effect). The note with it: U2OS GR-GFP nuclear translocation, laser cytometry, 2 h.
Glucocorticoid receptor (Homo sapiens), sequence (P04150 whole entry, looked up, the tested form may be a part): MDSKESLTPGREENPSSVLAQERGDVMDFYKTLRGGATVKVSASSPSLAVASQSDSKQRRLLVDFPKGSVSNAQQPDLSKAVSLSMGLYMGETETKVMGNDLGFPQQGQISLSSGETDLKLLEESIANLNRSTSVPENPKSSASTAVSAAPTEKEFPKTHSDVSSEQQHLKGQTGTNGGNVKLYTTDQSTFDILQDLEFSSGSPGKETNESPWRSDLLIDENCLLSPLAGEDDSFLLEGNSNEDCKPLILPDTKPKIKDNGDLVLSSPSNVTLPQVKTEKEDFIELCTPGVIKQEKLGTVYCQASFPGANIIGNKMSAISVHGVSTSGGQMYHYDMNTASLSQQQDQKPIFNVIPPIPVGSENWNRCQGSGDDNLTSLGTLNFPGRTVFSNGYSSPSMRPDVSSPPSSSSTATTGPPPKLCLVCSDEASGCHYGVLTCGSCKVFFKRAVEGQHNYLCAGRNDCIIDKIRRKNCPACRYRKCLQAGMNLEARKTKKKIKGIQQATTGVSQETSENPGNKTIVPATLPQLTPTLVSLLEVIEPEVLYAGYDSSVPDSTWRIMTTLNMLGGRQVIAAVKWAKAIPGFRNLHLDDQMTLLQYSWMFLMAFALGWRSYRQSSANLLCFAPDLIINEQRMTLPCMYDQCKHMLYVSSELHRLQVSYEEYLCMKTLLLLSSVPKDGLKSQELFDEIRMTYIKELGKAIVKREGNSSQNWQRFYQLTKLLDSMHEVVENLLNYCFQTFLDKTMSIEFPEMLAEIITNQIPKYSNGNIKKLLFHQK
Assay [6] has the same target. Description: GR-EFC Redistribution (AID 451; calls by dose curve; also: potency is read from the fitted curve at half-maximal effect). The note with it: CHO-K1 GR-EFC translocation, beta-gal luminescence, 2 h. The gist of the method: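 CHO-K1 cells stably expressing nuclear-localized β-gal enzyme acceptor and GR fused C-terminally to the enzyme donor fragment; ligand-driven nuclear translocation restores β-gal by complementation. Compounds titrated up to 46 uM final, 2 h at 37 °C; luminescence read.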

The target in assay [7] is Mitogen-activated protein kinase 10 (Mus musculus) (UniProt Q61831). Description: JNK3 AlphaScreen Assay (AID 530; active = well fitted curve in either direction with a large enough effect, not every such curve was filed as active;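 also: kinase came from lysate of stimulated human HepG2 cells; signal reports phosphorylation of biotinylated GST-cJun 1-79 at Ser73 with 10 µM ATP; % is scaled to controls: 0 for no effect and ±100 for the full control effect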). The note with it: JNK3 lysate, c-Jun phosphorylation; series mostly up to 57.1 µM. Put shortly: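 Inhibitors reduce antibody binding to phosphorylated biotin-cJun, lowering AlphaScreen luminescence. Lysates from HepG2 cells pre-activated by IL-1beta plus TNF-alpha supplied JNK3; compounds were titrated.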

In assay [8] the target is Cytochrome P450 2C9 (Homo sapiens) (UniProt P11712). Description: qHTS Assay for Inhibitors and Substrates of Cytochrome P450 2C9 (AID 883). Also: % is scaled to controls: 0 for no effect and ±100 for the full control effect; nearly all actives have a fitted effect of over 60% in size. The following applies: recombinant CYP2C9, luciferin-H luminescence, 60 min; series mostly up to 57.1 µM. The gist of the method: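 A luminogenic readout tracked human CYP2C9 (10nM) converting deoxyluciferin (100uM, at KM) in 25mM KPO4 during 60 min at 37C with regenerated NADPH. Values normalized to 57uM sulphaphenazole as complete inhibition.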
(In general: qHTS replaces the single test concentration by a dilution series.)

In assay [9] the target is Cytochrome P450 3A4 (Homo sapiens) (UniProt P08684). Description: qHTS Assay for Inhibitors and Substrates of Cytochrome P450 3A4 (AID 884). Also: % is scaled to controls: 0 for no effect and ±100 for the full control effect; nearly all actives have a fitted effect of over 50% in size. The following applies: recombinant CYP3A4, Luciferin-PPXE luminescence; series mostly up to 57.1 µM. Put shortly: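 20 nM human CYP3A4 with 25 uM Luciferin-PPXE (at KM) in 200 mM KPO4, preincubated 10 min with compound; NADPH regeneration started a 60 min RT reaction. Luciferin detected by luminescence, normalized to 57 uM ketoconazole as full inhibition.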

Assay [10] has as its target Cytochrome P450 2D6 (Homo sapiens) (UniProt P10635). The assay can be described thus: qHTS Assay for Inhibitors and Substrates of Cytochrome P450 2D6 (AID 891).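 Also: luciferin methyl ether substrate demethylated by CYP2D6 with NADPH regeneration; % is scaled to controls: 0 for no effect and ±100 for the full control effect; nearly all actives have a fitted effect of over 60% in size.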 The following applies: recombinant CYP2D6, luciferin-ME EGE luminescence; series mostly up to 57.1 µM. The gist of the method:
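Human CYP2D6 (5 nM) with 30 uM Luciferin-ME EGE (at Km) in 100 mM KPO4, compound preincubated 10 min, then NADPH regeneration system for 60 min at room temperature. Luciferin read by luminescence; normalized to 1.43 uM quinidine.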

Assay [11] concerns the target Cytochrome P450 2C19 (Homo sapiens) (UniProt P33261). The assay can be described thus: qHTS Assay for Inhibitors and Substrates of Cytochrome P450 2C19 (AID 899). Also: potency is read from the fitted curve at half-maximal effect; nearly all actives have a fitted effect of over 60% in size. The following applies: recombinant CYP2C19, luciferin-H EGE luminescence; series mostly up to 57.1 µM. The gist of the method: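 NADPH-dependent conversion of Luciferin-H EGE (10uM, at KM) by 5nM enzyme in 50mM KPO4, 60 min at 37C following 10 min compound preincubation. Stopped with luciferin detection buffer; luminescence read after 20 min.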

In assay [12] the target is Ubiquitin carboxyl-terminal hydrolase 1 (Homo sapiens) (UniProt O94782). The assay can be described thus: Inhibitors of USP1/UAF1: Pilot qHTS (AID 504865).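 Also: rhodamine fluorescence freed from ubiquitin-rhodamine substrate followed over time; top concentration of the series differs between compounds; % is scaled to controls: 0 for no effect and ±100 for the full control effect; nearly all actives have a fitted effect of over 35% in size.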 The following applies: purified USP1/UAF1, Ub-rhodamine cleavage fluorescence; series mostly up to 54.9 µM. Put shortly:
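In 50mM HEPES pH 7.8 containing 0.5mM EDTA, 1mM TCEP, 0.1 mg/ml BSA and 0.01% Tween-20, 1nM USP1/UAF1 is exposed to compound for 15 min, then Ub-Rho (150nM final) is added and fluorescence is read over time.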

In assay [13] the target is Rap guanine nucleotide exchange factor 3 (Homo sapiens) (UniProt O95398). Description: Confirmatory qHTS for antagonist of cAMP-regulated guanine nucleotide exchange factor 3 (EPAC1) (AID 1645880). Also: nearly all actives have a fitted effect of over 55% in size. Also: potency is read from the fitted curve at half-maximal effect.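 As to activity, negative = inhibition: plate controls were DMSO only for no effect and full effect of the ATA control for full effect.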 The note with it: EPAC1 Rap1B-BODIPY-GDP exchange, fluorescence; activity, negative = inhibition: at 115 µM (top of the series). The gist of the method:
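Nucleotide exchange uses 100 nM EPAC1, 250 nM RAP1B-BODIPY-GDP and 50 uM GDP, with compounds in a concentration-titration series. After 5 min at room temperature, fluorescence (480 nm ex/540 nm em) is read every 5 min for 30 min. Data are normalized to control ATA and DMSO.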

Assay [14] has the same target. The assay can be described thus: Confirmatory qHTS for agonist of cAMP-regulated guanine nucleotide exchange factor 3 (EPAC1) (AID 1645881).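 Also: EPAC1 catalysed release of BODIPY-GDP from Rap1B seen as fluorescence loss; 100% = effect of cAMP agonist control; nearly all actives have a fitted effect of over 75% in size.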 The note with it: EPAC1 Rap1B BODIPY-GDP exchange fluorescence; series mostly up to 154 µM.
Assay [15] has as its target Rap guanine nucleotide exchange factor 4 (Homo sapiens) (UniProt Q8WZA2). The assay can be described thus: Confirmatory qHTS for agonist of cAMP-regulated guanine nucleotide exchange factor 4 (EPAC2) (AID 1645884).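 Also: nucleotide exchange releases bodipy-GDP from Rap1 and this lowers its fluorescence; % is scaled to controls: 0 for no effect and ±100 for the full control effect; nearly all actives have a fitted effect of over 65% in size.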 The note with it: EPAC2 GEF activity, Rap1B-BODIPY-GDP fluorescence; series mostly up to 154 µM.
The target in assay [16] is Rap guanine nucleotide exchange factor 3 (Homo sapiens) (UniProt O95398). The assay can be described thus: Counterscreen qHTS for agonist of cAMP-regulated guanine nucleotide exchange factor 3 (EPAC1) (AID 1645889). Also: % of control where 0% means no effect; nearly all actives have a fitted effect of over 40% in size. The note with it: EPAC1 Rap1B-BODIPY-GDP exchange, fluorescence; series mostly up to 154 µM. The gist of the method: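 Measured: fluorescence of BODIPY-GDP bound to Rap1B, which falls as exchange proceeds. Conditions include 50 uM competing GDP, 5 and 30 min reads, and a later cAMP challenge for antagonist detection.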
Rap guanine nucleotide exchange factor 3 (Homo sapiens), sequence (O95398 whole entry, looked up): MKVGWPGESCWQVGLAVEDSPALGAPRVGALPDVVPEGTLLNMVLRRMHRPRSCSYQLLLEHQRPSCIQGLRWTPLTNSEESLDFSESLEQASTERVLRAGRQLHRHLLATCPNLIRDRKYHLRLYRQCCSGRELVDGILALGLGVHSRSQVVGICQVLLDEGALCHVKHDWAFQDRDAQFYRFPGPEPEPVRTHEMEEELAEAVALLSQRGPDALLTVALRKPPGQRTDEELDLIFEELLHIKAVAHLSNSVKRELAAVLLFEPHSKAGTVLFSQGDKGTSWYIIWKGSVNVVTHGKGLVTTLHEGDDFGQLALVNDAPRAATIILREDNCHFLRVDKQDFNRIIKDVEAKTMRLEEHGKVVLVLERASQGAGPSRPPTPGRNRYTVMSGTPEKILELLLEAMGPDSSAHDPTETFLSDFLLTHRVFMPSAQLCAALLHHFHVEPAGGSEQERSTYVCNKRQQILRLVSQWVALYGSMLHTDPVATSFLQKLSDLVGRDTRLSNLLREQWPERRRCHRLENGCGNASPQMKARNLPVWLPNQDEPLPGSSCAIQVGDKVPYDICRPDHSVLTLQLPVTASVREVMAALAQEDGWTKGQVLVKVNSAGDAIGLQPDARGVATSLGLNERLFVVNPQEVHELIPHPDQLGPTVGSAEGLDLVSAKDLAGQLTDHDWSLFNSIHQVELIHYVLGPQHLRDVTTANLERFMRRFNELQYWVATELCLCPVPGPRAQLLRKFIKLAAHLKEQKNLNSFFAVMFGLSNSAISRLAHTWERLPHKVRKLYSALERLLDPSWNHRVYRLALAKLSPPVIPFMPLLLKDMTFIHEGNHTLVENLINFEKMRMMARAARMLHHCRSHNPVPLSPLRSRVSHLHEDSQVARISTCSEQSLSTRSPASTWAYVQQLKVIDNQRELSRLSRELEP

From PubChem BioAssay (NCATS) come the findings set out here.

A number with no mark means an inactive call. Inconclusive results are not listed. Activity calls are given as the source filed them. Unless noted, calls follow the shape of the dose curve; as a rule, active = well fitted curve in the direction sought with a large enough effect; inconclusive = small, poorly fitted or top-dose-only effect, or another doubt; inactive = no such curve, though single readings can be large; an effect the other way counts as inactive or inconclusive. A value given as a limit tells only on which side of the number the result lay.

Rap guanine nucleotide exchange factor 4 (Homo sapiens), sequence (Q8WZA2 whole entry, looked up): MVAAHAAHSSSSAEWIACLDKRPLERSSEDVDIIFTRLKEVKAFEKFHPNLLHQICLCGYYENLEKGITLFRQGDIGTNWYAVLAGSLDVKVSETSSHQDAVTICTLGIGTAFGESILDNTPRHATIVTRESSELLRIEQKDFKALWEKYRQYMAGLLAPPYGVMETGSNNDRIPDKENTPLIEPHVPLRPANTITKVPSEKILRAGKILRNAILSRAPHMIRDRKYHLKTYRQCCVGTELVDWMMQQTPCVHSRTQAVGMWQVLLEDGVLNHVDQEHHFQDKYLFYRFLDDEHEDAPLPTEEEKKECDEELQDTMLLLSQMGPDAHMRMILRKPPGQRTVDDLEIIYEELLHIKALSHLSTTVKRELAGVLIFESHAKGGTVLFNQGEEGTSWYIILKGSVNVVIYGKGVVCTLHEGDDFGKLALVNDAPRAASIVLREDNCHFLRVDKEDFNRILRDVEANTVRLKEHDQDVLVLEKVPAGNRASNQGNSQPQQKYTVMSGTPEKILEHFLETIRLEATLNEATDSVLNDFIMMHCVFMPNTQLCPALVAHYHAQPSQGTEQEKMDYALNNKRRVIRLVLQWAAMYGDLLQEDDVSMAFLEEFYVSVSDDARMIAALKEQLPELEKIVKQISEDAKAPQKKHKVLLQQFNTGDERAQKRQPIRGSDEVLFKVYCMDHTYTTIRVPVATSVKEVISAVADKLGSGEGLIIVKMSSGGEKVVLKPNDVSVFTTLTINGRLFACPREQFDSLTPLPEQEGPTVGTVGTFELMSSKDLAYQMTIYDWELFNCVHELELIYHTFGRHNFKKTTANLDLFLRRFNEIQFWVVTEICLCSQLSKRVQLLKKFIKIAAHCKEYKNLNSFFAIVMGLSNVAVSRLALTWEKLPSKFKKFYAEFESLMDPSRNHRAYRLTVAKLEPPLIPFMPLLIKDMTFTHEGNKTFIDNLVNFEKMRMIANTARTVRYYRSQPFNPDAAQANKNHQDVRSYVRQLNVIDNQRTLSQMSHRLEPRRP
Cytochrome P450 2D6 (Homo sapiens), sequence (P10635 whole entry, looked up): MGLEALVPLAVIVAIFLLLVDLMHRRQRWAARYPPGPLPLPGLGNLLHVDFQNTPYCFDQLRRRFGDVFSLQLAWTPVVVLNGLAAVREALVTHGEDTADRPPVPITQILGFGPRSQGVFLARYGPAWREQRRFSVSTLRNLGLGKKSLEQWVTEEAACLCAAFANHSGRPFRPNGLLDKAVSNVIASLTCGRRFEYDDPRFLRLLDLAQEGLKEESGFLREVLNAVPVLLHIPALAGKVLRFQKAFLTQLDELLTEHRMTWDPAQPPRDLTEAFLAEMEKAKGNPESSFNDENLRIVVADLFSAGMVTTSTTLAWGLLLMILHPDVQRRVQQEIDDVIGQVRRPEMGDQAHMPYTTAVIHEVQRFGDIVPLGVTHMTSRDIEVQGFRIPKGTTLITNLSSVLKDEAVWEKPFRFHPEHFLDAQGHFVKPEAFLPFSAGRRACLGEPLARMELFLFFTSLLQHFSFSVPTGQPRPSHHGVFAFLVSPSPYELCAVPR
Lysosomal acid glucosylceramidase (Homo sapiens), sequence (P04062 whole entry, looked up): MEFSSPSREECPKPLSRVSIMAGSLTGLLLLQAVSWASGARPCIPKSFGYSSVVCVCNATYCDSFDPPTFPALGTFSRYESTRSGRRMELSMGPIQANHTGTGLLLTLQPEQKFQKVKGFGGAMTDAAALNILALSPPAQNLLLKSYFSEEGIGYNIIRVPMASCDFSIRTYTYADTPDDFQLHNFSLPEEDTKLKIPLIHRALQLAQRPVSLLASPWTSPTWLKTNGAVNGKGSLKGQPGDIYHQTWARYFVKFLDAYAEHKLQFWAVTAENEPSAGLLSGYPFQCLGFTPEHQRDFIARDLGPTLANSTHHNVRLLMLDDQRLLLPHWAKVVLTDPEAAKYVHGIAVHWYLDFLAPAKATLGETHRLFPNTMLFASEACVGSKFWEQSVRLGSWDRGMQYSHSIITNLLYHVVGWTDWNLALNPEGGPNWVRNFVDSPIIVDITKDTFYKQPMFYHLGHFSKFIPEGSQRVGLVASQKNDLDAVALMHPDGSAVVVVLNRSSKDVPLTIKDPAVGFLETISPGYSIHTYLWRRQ
Ubiquitin carboxyl-terminal hydrolase 1 (Homo sapiens), sequence (O94782 whole entry, looked up): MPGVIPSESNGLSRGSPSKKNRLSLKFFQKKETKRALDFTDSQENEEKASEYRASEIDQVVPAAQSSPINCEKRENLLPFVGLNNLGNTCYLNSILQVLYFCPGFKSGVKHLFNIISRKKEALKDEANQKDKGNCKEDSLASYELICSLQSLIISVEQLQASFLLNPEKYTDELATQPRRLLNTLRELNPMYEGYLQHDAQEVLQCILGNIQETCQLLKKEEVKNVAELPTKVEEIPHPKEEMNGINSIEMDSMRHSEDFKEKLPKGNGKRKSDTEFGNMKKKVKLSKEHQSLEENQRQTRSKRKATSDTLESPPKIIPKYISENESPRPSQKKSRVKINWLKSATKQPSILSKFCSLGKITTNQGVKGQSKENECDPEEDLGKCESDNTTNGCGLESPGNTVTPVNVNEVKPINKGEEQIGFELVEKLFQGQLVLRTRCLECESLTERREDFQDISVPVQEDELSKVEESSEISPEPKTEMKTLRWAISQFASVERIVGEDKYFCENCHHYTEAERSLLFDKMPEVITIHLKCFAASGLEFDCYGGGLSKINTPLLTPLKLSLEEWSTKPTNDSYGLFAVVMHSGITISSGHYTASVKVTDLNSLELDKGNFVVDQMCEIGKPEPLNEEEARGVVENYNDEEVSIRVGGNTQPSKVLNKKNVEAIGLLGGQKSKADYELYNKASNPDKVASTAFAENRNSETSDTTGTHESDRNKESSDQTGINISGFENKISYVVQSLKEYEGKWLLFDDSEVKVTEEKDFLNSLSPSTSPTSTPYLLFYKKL
Cytochrome P450 2C19 (Homo sapiens), sequence (P33261 whole entry, looked up): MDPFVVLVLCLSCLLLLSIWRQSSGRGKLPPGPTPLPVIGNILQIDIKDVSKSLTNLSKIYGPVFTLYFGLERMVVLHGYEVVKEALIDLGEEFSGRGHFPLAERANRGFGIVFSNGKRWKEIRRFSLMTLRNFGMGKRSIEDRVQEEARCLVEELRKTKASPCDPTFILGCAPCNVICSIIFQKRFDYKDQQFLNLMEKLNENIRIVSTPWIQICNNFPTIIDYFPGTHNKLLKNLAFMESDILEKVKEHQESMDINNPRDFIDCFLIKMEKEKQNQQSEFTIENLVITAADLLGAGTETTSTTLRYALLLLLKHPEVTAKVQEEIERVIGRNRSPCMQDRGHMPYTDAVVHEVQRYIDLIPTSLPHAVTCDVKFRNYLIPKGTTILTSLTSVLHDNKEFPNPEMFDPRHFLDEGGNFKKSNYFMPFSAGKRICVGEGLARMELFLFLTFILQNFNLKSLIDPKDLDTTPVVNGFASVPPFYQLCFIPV

As for `Cc1ccccc1-c1ccc2ncnc(N3CCOCC3)c2c1`, the Potency is more than 11.4 µM in [1]; 1.26 µM (active) in assay [3]; more than 46 µM in assay [5]; more than 46 µM in assay [6]; 1.58 µM (active) in [11]. In addition, the results for the activity change, negative = inhibition in [2], in assay [4] and in [8] were -27.7%, 20.5% and -24.2% [at 2.29 µM], respectively. Moreover, the Potency entry in assay [7], in [9], in assay [10], in [12], in [13] and in [14] was “inactive” each time. Also, in assay [15], the Potency entry was “inactive”.

For the molecule `O=C(O)Cc1ccc(C(=O)c2ccc(Cl)cc2Cl)s1`, the Potency result in assay [13], in [14], in assay [15] and in assay [16] was “inactive” each time.

For `COC(=O)c1cc(C(=O)OC)n(Cc2ccc(F)cc2)c1C`, the Potency result in [13], in assay [14], in [15] and in assay [16] was “inactive” throughout.

As for `O=C(O)/C(CC(=O)c1ccc(Cl)cc1)=N/Nc1ccc([N+](=O)[O-])cc1[N+](=O)[O-]`, the Potency in [13] was 75.7 µM (active). Further, the Potency entry in assay [14], in assay [15] and in assay [16] was “inactive” each time.
